Source: PubChem (Broad Institute)
Shown are actives, neighbours in structure and some others; about 6.7% of the full set was active somewhere.
T cruzi growth-1 – inhibitors of T. cruzi proliferation; T. cruzi beta-gal in NIH3T3, GalScreen luminescence, 90 h; inhibition, % at 8.34 µM; 77,000 tested, 5.9% active; AID 624255;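 active = mean inhibition above about 93%, with at least 55% of replicates each passing it, limit read from the data, passing the limit was not always enough; inconclusive = only one of those two conditions holds; inactive = neither condition holds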
Pf Dd2 inh – P. falciparum Dd2 growth inhibition; SYBR Green, 72 h; active compounds read low; activity change, % at 10 µM; 94,000 tested, 2.3% active; AID 1159554; in the data active = activity change below about -80%; inconclusive = no clear call, values can overlap the other calls
C diff HTS – inhibitors of Clostridium difficile growth | 86,000 tested, 0.25% active | growth activity, negative = inhibition, % at 16 µg/mL (by protocol) | Clostridium difficile clinical isolate growth, OD600, 24 h; active compounds read low | AID 1259249;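 active = mean growth activity at or below -80% and every replicate also at or below -80%; inconclusive = mean at or below -80% but some replicate above -80%; inactive = mean growth activity above -80%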;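 also: 0% = DMSO wells and -100% = levofloxacin 16 µg/mL wells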
T cruzi growth-2 – Trypanosoma cruzi proliferation inhibition | shares compounds with T cruzi growth-1 | T. cruzi beta-gal in NIH3T3, GalScreen luminescence, 90 h | inhibition, % at 8.35 µM | 5,600 tested, 72% active;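 active = mean replicate inhibition above about 95% and at least 55% of replicates individually reaching it, limit read from the data; inconclusive = only one of the two criteria is met; inactive = neither criterion is met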
T cruzi growth-3 – Trypanosoma cruzi proliferation inhibition. T. cruzi beta-gal in NIH3T3, GalScreen luminescence, 90 h. shares compounds with T cruzi growth-1. 5,600 tested, 21% active. inhibition, % at 2.09 µM;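 active = mean inhibition above about 95%, with at least 55% of replicates also reaching it, limit read from the data; inconclusive = meets just one of the two conditions; inactive = meets neither condition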;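 also: plate controls were neutral control median for no effect and positive control median for full effect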
NIH3T3 tox – kills mouse NIH/3T3 fibroblasts; shares compounds with T cruzi growth-1; NIH/3T3 viability, CellTiter-Glo ATP luminescence, 90 h; cytotoxicity (signal decrease), % at 8.35 µM; 5,600 tested, 14% active;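 active = mean signal decrease across replicates above about 35% based on untreated-well scatter, with enough replicates individually passing, limit read from the data; inconclusive = no rule stated though some were filed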;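 also: 0% = median of neutral control wells and 100% = median of positive control wells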
3T3 cytotox 2 – NIH/3T3 (mouse) viability loss; 5,600 tested, 56% active; shares compounds with T cruzi growth-1; inhibition, % at 24.9 µM; NIH/3T3 viability, CellTiter-Glo ATP luminescence, 90 h;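 active = mean loss of cell viability signal at or above a set limit, and enough replicates individually reaching it; inconclusive = meets only the mean limit or only the replicate share; inactive = meets neither condition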;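 also: 0% = median of neutral control wells and 100% = median of positive control wells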
The depositor's hits bear a star; ? = inconclusive; . = no result shown.

SMILES	T cruzi growth-1	Pf Dd2 inh	C diff HTS	T cruzi growth-2	T cruzi growth-3	NIH3T3 tox	3T3 cytotox 2
C[C@H]1CN([C@@H](C)CO)C(=O)c2cccc(NC(=O)NC3CCCCC3)c2O[C@@H]1CN(C)S(=O)(=O)c1cn(C)cn1	-54	11	.	.	.	.	.
C[C@@H]1CN([C@@H](C)CO)C(=O)c2cccc(NS(=O)(=O)c3ccc(Cl)cc3)c2O[C@@H]1CN(C)Cc1ccc(Oc2ccccc2)cc1	96	-67	13	.	.	.	.
C[C@H](CO)N1C[C@H](C)[C@@H](CN(C)S(=O)(=O)c2ccc(Cl)cc2)OCCCC[C@H](C)Oc2ccc(NC(=O)Cc3ccccc3)cc2C1=O	40	-41	6	.	.	.	.
CC(C)C#Cc1ccc2c(c1)O[C@H](CN(C)C(=O)C1CCCCC1)[C@H](C)CN([C@H](C)CO)S2(=O)=O	100*	-16	8	108*	88	13	105*
Cc1noc(C)c1NC(=O)Nc1ccc2c(c1)C(=O)N([C@H](C)CO)C[C@H](C)[C@H](CN(C)Cc1ccncc1)OCCCC[C@H](C)O2	19	-2	-3	.	.	.	.
C/C=C/c1ccc2c(c1)O[C@H](CN(C)C(=O)Cc1ccncc1)[C@H](C)CN([C@H](C)CO)S2(=O)=O	11	-33	4	.	.	.	.
O=S(=O)(c1ccccc1)N1CCCCN2[C@H](CO)[C@H](c3ccc(C#Cc4ccccc4)cc3)[C@H]2C1	73	-73	30	.	.	.	.
O=C(Nc1ccccc1Cl)N1[C@@H]2CNC[C@H]1C2c1ccc(/C=C/c2ccccc2)cc1 (stereo partly drawn)	.	-42	13	.	.	.	.
COCC#Cc1ccc([C@H]2[C@@H](CO)N3CCCCN(Cc4cccnc4)C[C@H]23)cc1	100*	-11	-1	96*	59	5	14
CC(C)NC(=O)N(C)C[C@H]1Oc2c(NC(=O)c3nc4ccccc4s3)cccc2C(=O)N([C@@H](C)CO)C[C@H]1C	75	-72	-3	.	.	.	.
Cc1cccc(S(=O)(=O)NC[C@H]2CC[C@@H]3NC[C@@H]3O2)c1	.	28	-6	.	.	.	.
O=C(c1ccccc1F)N1CC[C@@H]2[C@H](CO)Nc3ccc(-c4ccccc4)cc3[C@@H]21	81	26	-1	.	.	.	.
C/C=C/c1ccc2c(c1)O[C@H](CN(C)C(=O)c1ccccc1)[C@@H](C)CN([C@@H](C)CO)S2(=O)=O	.	-47	0	.	.	.	.
C[C@H]1CN([C@@H](C)CO)S(=O)(=O)c2ccc(Br)cc2O[C@@H]1CN(C)Cc1cccc(F)c1	?	-30	48	99*	65	32	103*
CC(C)CC#Cc1ccc([C@H]2[C@H]3CN(S(=O)(=O)c4ccc(F)cc4)CCCCN3[C@H]2CO)cc1	116*	11	8	111*	95	21	12
CC(C)NC(=O)N(C)C[C@@H]1OCCCC[C@@H](C)Oc2ccc(NC(=O)Nc3ccc(C(F)(F)F)cc3)cc2C(=O)N([C@@H](C)CO)C[C@H]1C	.	23	8	.	.	.	.
C[C@H]1CN([C@@H](C)CO)S(=O)(=O)c2ccc(C#Cc3cccc(F)c3)cc2O[C@H]1CN(C)S(=O)(=O)c1ccccc1F	111*	-10	26	106*	72	22	?
COCC(=O)Nc1ccc2c(c1)[C@H]1C[C@H](CC(=O)NCc3ccc(-c4ccccc4)cc3)O[C@H](CO)[C@H]1O2	111*	-50	-3	70	28	-19	18
COc1ccc(NC(=O)Nc2ccc3c(c2)C(=O)N([C@H](C)CO)C[C@@H](C)[C@H](CN(C)S(=O)(=O)c2ccc(OC)cc2)OCCCC[C@H](C)O3)cc1	-14	9	0	.	.	.	.
N#C[C@@H]1[C@@H](c2ccc(-c3cncnc3)cc2)[C@H](CO)N1C(=O)C1CCC1	103*	6	-12	77	41	3	2
CN(C)CC(=O)Nc1ccc2c(c1)[C@H]1C[C@@H](CC(=O)NCCc3ccccc3)O[C@@H](CO)[C@H]1O2	.	4	5	.	.	.	.
